These results are taken from PubChem BioAssay (NCATS).

Assay [1] concerns the target T1, Tyrosine-protein phosphatase non-receptor type substrate 1 (Homo sapiens) + Leukocyte surface antigen CD47 (Homo sapiens) (UniProt P78324+Q08722). The assay is described as follows: CD47-SIRPalpha protein protein interaction - LANCE assay qHTS validation (AID 1347057; active = well fitted curve in the direction sought with a large enough effect in the signal ratio, with a control signal flat, not every such curve was filed as active; the % refers to the signal ratio; also: series mostly up to about 38 µM). In a few lines: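 First, His-tagged CD47 and Eu-labelled anti-His antibody met the compound for 30 min; next, site-specifically biotinylated SIRPalpha was added for 30 min; finally streptavidin-APC was added before reading the TR-FRET ratio.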

For assay [2], the target named is T1, Tyrosine-protein phosphatase non-receptor type substrate 1 (Homo sapiens) + Leukocyte surface antigen CD47 (Homo sapiens). The assay is described as follows: CD47-SIRPalpha protein protein interaction - HTRF assay qHTS validation (AID 1347058; active = well fitted curve in the direction sought with a large enough effect in the signal ratio, not every such curve was filed as active; the % refers to the signal ratio; also: series mostly up to about 38 µM). In a few lines:
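TR-FRET read (Ch1/Ch2 ratio) of soluble extracellular CD47 and Avi-biotinylated SIRPalpha domains in PBS pH 7.4 with 0.05% IGEPAL; 7-point compound titration. Sequential 30 min room-temperature steps; non-biotinylated SIRPalpha as control inhibitor.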

Assay [3] shares this target. The assay is described as follows: CD47-SIRPalpha protein protein interaction - Alpha assay qHTS validation (AID 1347059).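 Also: bead proximity luminescence from CD47 binding SIRPalpha after compound preincubation with SIRPalpha.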 In short, it runs like this:
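Soluble extracellular domains: Avi-tag biotinylated SIRPalpha (25 nM) preincubated 30 min RT with compound, then 6His-CD47 (12.5 nM) 30 min; Ni-NTA acceptor and streptavidin donor beads (10 ug/mL) 30 min, AlphaScreen read. PBS pH 7.4, 0.05% IGEPAL.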

In assay [4] the target is Parathyroid hormone/parathyroid hormone-related peptide receptor (Homo sapiens) (UniProt Q03431). The assay is described as follows: qHTS for PTHR1 Agonists: Optimization Screen against the NCGC LOPAC library (AID 1347079).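 Also: GloSensor cAMP luminescence in HEK-293 GP2 cells expressing human PTHR1 with IBMX.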 Also: potency is read from the fitted curve at half-maximal effect. In short, it runs like this: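 Agonist readout: GloSensor cAMP luminescence, read after 15 min at room temperature. HEK-293-derived GP2 line carries PTHR1; compounds tested as a titration for 1 hr at 37C in presence of IBMX. M-PTH (1-15) served as control.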
Chain of Parathyroid hormone/parathyroid hormone-related peptide receptor (Homo sapiens) (Q03431 whole entry, looked up): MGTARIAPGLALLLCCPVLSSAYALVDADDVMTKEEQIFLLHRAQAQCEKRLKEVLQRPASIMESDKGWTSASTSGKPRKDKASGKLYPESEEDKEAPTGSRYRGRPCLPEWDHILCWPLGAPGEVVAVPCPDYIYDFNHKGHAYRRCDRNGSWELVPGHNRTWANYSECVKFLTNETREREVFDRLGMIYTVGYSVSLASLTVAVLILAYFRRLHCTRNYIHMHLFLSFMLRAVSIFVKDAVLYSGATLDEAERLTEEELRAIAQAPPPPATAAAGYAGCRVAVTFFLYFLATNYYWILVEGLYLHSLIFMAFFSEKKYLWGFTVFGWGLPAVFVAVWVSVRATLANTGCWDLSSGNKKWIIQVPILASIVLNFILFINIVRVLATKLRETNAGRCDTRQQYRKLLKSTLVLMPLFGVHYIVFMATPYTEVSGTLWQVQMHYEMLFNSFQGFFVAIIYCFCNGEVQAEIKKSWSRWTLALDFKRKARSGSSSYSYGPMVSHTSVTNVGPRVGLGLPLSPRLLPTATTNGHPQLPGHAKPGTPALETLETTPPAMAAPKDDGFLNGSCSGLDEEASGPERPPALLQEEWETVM

Assay [5] deals with N-terminal Xaa-Pro-Lys N-methyltransferase 1 (Homo sapiens) (UniProt Q9BV86). The assay is described as follows: qHTS Assay for Inhibitors of N-terminal methyltransferase 1 (NTMT1): LOPAC validation of the NTMT1 SAHH-coupled ThioGlo3 Assay (AID 1347143). Also: nearly all actives have a fitted effect of over 70% in size. Also: potency is read from the fitted curve at half-maximal effect. In a few lines:
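Fluorescence read-out (excitation 340nm, emission 450nm) of SAH-derived thiol, measured via SAHH coupling and ThioGlo3, taken immediately and after a 30 min room-temperature reaction, then normalized to the background read. Enzyme: NTMT1 at 125nM; cofactor SAM 100uM in the added reagent.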

Assay [6] relates to Zika virus NS2B-NS3 protease (unlinked). The assay is described as follows: Optimization of GU AMC qHTS for Zika virus inhibitors: Unlinked NS2B-NS3 protease assay (AID 1347151). Also: nearly all actives have a fitted effect of over 80% in size. Also: potency is read from the fitted curve at half-maximal effect. In short, it runs like this: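 Noncovalent NS2B hydrophilic domain–NS3 protease complex (25 nM final) in 10 mM Tris-HCl pH 8.0, 0.01% Tween 20; AMC substrate, room temperature 15 min (~20% conversion); fluorescence change normalized, 4-parameter Hill fit.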

In assay [7] the test system is Zika virus NS2B-NS3 protease. The assay is described as follows: Primary screen GU AMC qHTS for Zika virus inhibitors (AID 1347154). Also: nearly all actives have a fitted effect of over 70% in size. In a few lines:
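Unlinked Zika NS2B hydrophilic domain/NS3 protease domain noncovalent complex (25 nM final) in 10 mM Tris-HCl pH 8.0, 0.01% Tween 20, with AMC peptide substrate. Fluorescence (ex 340, em 450 nm) change over 15 min, room temperature; percent inhibition fitted to 4-parameter Hill equation.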

Assay [8] addresses Furin (Homo sapiens) (UniProt P09958). The assay is described as follows: Furin counterscreen qHTS for Zika virus inhibitors (AID 1347149).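 Also: purified recombinant full-length human furin enzyme at 5 nM; fluorescence gain from furin cutting a BOC-RVRR-AMC peptide substrate over 15 min; top concentration of the series differs between compounds; nearly all actives have a fitted effect of over 70% in size.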 In a few lines:
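Fluorogenic cleavage of BOC-RVRR-AMC (2 microM final, Km ~15 µM) was monitored (ex 340, em 450 nm) at 37C after 15 min RT preincubation of 5 nM furin with compounds in HEPES pH 7.0 buffer with CaCl2 and Triton X-100. Percent inhibition was fitted to a 4-parameter Hill curve.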

For assay [9], the system named is Zika virus NS2B-NS3 protease (linked construct). The assay is described as follows: Confirmatory screen NINDS AMC qHTS for Zika virus inhibitors (AID 1347152).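 Also: AMC fluorescence gain from cleaved Bz-Nle-KRR-AMC substrate over 15 min; top concentration of the series differs between compounds; nearly all actives have a fitted effect of over 70% in size.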 In short, it runs like this:
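Linked NS2B-NS3 protease, 1 nM, in 10 mM Tris-HCl pH 8.0, 0.01% Tween 20; compounds preincubated 15 min at room temperature. Nle-KRR-AMC 10 microM (Km 18.3 µM); 15-min fluorescence change (340/450 nm) fitted to 4-parameter Hill.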

In assay [10] the test system is Zika virus NS2B-NS3 protease (unlinked complex). The assay is described as follows: Confirmatory screen GU AMC qHTS for Zika virus inhibitors (AID 1347153). Also: nearly all actives have a fitted effect of over 70% in size. In a few lines:
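Noncovalent NS2B hydrophilic domain/NS3 protease complex (25 nM) in 10 mM Tris-HCl pH 8.0, 0.01% Tween 20 was preincubated 15 min at room temperature with compounds. Then 10 µM AMC substrate (Km 18.3 µM) was added; fluorescence was read over 15 min and fitted to a 4-parameter Hill equation.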

Each structure is given as a SMILES string. Unmarked numbers belong to inactive results. Results filed as inconclusive are left out. The source made the active and inactive calls. Unless noted, calls follow the shape of the dose curve; as a rule, active = well fitted curve in the direction sought with a large enough effect; inconclusive = small, poorly fitted or top-dose-only effect, or another doubt; inactive = no such curve, though single readings can be large; an effect the other way counts as inactive or inconclusive.

Chain of N-terminal Xaa-Pro-Lys N-methyltransferase 1 (Homo sapiens) (Q9BV86 whole entry, looked up): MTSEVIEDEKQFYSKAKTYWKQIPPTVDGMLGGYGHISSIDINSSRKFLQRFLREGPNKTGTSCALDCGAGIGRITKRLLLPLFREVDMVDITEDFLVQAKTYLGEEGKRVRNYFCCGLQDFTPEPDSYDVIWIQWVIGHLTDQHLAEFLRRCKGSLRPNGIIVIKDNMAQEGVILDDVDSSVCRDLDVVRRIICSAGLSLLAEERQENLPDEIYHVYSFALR
T1 sequence (P78324 whole entry, looked up): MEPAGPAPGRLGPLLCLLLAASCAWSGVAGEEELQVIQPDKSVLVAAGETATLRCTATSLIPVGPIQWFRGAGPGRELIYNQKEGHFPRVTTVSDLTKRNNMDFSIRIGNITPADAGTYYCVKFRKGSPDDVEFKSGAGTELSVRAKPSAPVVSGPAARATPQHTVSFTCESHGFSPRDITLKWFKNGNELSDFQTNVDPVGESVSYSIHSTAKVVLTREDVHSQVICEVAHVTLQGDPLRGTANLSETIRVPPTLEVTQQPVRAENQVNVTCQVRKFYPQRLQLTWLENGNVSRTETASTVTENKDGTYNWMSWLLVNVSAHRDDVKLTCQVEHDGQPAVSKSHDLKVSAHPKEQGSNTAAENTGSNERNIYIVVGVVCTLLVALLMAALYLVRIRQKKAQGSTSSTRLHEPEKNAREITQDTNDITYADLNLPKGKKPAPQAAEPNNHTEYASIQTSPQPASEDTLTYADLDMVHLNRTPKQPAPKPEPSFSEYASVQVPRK
T1 sequence (Q08722 whole entry, looked up): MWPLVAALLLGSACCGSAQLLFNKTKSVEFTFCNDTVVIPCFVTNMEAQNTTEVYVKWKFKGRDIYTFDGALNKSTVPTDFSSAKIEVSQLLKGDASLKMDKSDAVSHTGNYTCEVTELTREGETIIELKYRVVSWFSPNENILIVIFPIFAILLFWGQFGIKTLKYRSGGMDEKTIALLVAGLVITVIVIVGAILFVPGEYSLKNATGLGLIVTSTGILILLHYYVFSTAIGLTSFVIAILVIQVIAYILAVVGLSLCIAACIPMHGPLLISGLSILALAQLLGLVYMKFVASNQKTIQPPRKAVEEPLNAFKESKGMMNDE
Chain of Furin (Homo sapiens) (P09958 whole entry, looked up): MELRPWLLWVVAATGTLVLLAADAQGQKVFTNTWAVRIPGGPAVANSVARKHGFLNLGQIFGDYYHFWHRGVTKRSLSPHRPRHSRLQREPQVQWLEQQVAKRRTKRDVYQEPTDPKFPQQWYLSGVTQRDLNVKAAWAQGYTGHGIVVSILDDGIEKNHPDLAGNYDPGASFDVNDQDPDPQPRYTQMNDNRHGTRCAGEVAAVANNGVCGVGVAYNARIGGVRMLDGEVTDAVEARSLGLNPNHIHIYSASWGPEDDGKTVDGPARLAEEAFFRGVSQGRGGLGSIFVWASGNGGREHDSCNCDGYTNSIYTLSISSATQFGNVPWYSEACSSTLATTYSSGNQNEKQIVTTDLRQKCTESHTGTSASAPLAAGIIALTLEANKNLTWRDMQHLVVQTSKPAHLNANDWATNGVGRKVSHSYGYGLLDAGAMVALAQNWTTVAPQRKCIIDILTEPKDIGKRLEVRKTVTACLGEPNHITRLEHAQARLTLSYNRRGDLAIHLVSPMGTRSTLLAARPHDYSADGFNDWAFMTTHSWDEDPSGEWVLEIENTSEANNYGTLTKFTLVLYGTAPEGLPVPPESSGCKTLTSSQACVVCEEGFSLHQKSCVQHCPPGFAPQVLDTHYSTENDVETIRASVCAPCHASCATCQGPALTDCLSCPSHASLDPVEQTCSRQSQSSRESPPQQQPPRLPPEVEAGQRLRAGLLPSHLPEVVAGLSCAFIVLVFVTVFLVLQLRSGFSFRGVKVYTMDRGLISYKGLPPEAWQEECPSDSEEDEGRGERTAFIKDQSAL

`NC1CCN(O)C1=O` (stereo unspecified): the Potency entry in [1], in assay [3], in assay [4], in [5] and in assay [6] was “inactive” each time. Besides, the outcome in assay [2] was inactive.
In the case of `OC[C@H]1O[C@H](n2cnc3c(N[C@H]4CCC[C@@H]4O)ncnc32)[C@H](O)[C@@H]1O`, the Potency entry in [1], in assay [3], in [4], in assay [5] and in [6] was “inactive” in each case. Also, the result in [2] was inactive.
Regarding `N=C(N)c1ccccc1`, the Potency entry in assay [1], in assay [3], in [4], in assay [5] and in assay [6] was “inactive” throughout. Further, the outcome in [2] was inactive.
`NCCCCN=C(N)N`: the Potency result in assay [1], in [3], in assay [4], in [5], in assay [6] and in assay [7] was “inactive” throughout. For the same molecule, the outcome in [2] was inactive.
As to `CNc1ncnc2c1ncn2[C@H]1C[C@H](OP(=O)(O)O)[C@@H](COP(=O)(O)O)O1`, the Potency result in assay [1], in [3], in [4], in assay [5] and in assay [6] was “inactive” in each case. Also, the outcome in assay [2] was inactive.
For `C=CCNc1ncnc2ccc(Br)cc12`, the Potency entry in [1], in assay [3], in assay [4], in assay [5] and in assay [6] was “inactive” in each case. Moreover, the result in assay [2] was inactive.
As to `O=C(O)/C=C/c1ccc(O)c(O)c1`, the Potency entry in assay [1], in [3], in assay [4] and in [6] was “inactive” each time. The result in [2] was inactive. For the same molecule, the Potency in assay [5] is 44.7 µM (active).
`N[C@@H](Cc1ccc(O)c(I)c1)C(=O)O`: the Potency result in assay [1], in assay [3], in [4], in assay [5] and in [6] was “inactive” each time. Further, the result in assay [2] was inactive.
Turning to `NC(N)=[N+]1CCc2ccccc2C1`, the Potency result in assay [1], in assay [3], in assay [4], in assay [5] and in assay [6] was “inactive” each time. The result in assay [2] was inactive.
In the case of `CCCCCCN(CCCCCC)C(=O)Cc1c(-c2ccc(F)cc2)[nH]c2ccccc12`, the Potency result in assay [1], in assay [3], in [4] and in assay [7] was “inactive” each time. Moreover, in assay [2], the result was inactive. For the same molecule, the Potency in assay [5] is 79.4 µM (active); in assay [6] it was 21.2 µM (active).
`CC(=O)C(C)=O`: the Potency entry in assay [1], in assay [3], in [4], in [5] and in assay [6] was “inactive” in each case. Besides, the outcome in assay [2] was inactive.
Consider `CN(C)CCC(c1ccc(Br)cc1)c1ccccn1` (stereo unspecified), for which the Potency result in [1], in assay [3], in assay [4], in assay [5] and in [6] was “inactive” in each case. Besides, the outcome in [2] was inactive.
Take `NC1(C(=O)O)CCCCC1`: the Potency entry in assay [1], in assay [3], in [4], in assay [5] and in assay [6] was “inactive” each time. Moreover, in [2], the result was inactive.
For the molecule `C=C1C[C@@]23CC[C@H]4[C@@](C)(CCC[C@@]4(C)C(=O)O)[C@@H]2CC[C@]1(O)C3`, the Potency entry in assay [1], in assay [3], in assay [4], in [5] and in assay [6] was “inactive” each time. Further, in assay [2], the outcome was inactive.
For `COC(=O)[C@H](NC(=O)c1cc(-c2ccccc2)nc2ccccc12)c1ccccc1`, the Potency result in [1], in [3], in assay [4] and in [7] was “inactive” throughout. In addition, the result in assay [2] was inactive. Further, the figures for the Potency in [5] and in assay [6] were 56.2 µM (active) and 23.8 µM (active), respectively.
Regarding `N=C(N)SCCN`, the Potency result in [1], in [3], in assay [4] and in assay [6] was “inactive” each time. The outcome in assay [2] was inactive.
For the molecule `CC(N)=O`, the Potency result in [1], in assay [3], in assay [4] and in [6] was “inactive” in each case. Further, in [2], the result was inactive.
Regarding `CCN1C(=O)C=CC1=O`, the Potency result in assay [1], in assay [3], in assay [4] and in [6] was “inactive” in each case. In [2], the result was inactive.
Consider `CC(C)Cn1c(=O)n(C)c(=O)c2[nH]cnc21`, for which the Potency result in [1], in [3], in assay [5] and in assay [7] was “inactive” in each case. In addition, in assay [2], the result was inactive. Besides, in [4], the Potency is 4.23 µM (active).
With `CC[N+](CC)(CC)CC(=O)Nc1c(C)cccc1C`, the Potency result in assay [1], in [3], in assay [4], in assay [5], in [6] and in assay [7] was “inactive” each time. Further, the outcome in [2] was inactive.
With `COc1ccccc1N1CCN(CCCNc2c(C)c(=O)n(C)c(=O)n2C)CC1`, the Potency result in [1], in [3], in [4], in [8], in [9] and in [10] was “inactive” in each case. In addition, the Potency result in [7] is “inactive”. In assay [2], the outcome was inactive.
For the molecule `N[C@H](C(=O)O)c1cc(O)cc(O)c1`, the Potency entry in [1], in assay [3], in [4], in assay [5], in [6] and in [7] was “inactive” in each case. Besides, the outcome in assay [2] was inactive.
For `OC1(c2ccc(Cl)cc2)CCN(Cc2c[nH]c3ccccc23)CC1`, the Potency entry in assay [1], in [3], in assay [4], in assay [5] and in [7] was “inactive” each time. Further, the outcome in assay [2] was inactive.
On to `CCN(CC)CCOC(=O)c1cc(Cl)c(N)cc1OC`, for which the Potency result in [1], in assay [3], in [4], in [6] and in [7] was “inactive” throughout. For the same molecule, in assay [2], the result was inactive.
In the case of `Cn1c(=O)[nH]c2ncn(C)c2c1=O`, the Potency result in [1], in assay [3], in assay [4], in assay [5] and in [7] was “inactive” throughout. Moreover, the result in [2] was inactive.
With `CC(=O)NNC(=O)N1Cc2ccccc2Oc2ccc(Cl)cc21`, the Potency result in [1], in [3], in [4], in [5], in assay [6] and in assay [7] was “inactive” each time. In addition, in [2], the result was inactive.
Regarding `CSc1nc(N)c2ncn([C@@H]3O[C@H](COP(=O)(O)OP(=O)(O)O)C(O)[C@H]3O)c2n1` (stereo partly specified), the Potency entry in [1], in assay [3], in assay [4] and in assay [6] was “inactive” throughout. Besides, in assay [2], the outcome was inactive.
In the case of `C=CC[C@H](N)C(=O)O`, the Potency result in [1], in [3], in [4] and in [6] was “inactive” in each case. In addition, the result in assay [2] was inactive.
